Measurements published in PubChem BioAssay AID1159580 (chemical genetic matrix, 2015).
Out of some 5,500 compounds screened, about 2,000 (36%) were called active. Roughly 18% stayed inconclusive and do not appear here. Cut-off read from the data, not from the text of the source: active = normalized growth mostly below about 0.91 (no sharp cut-off); inconclusive = no clear call, values can overlap the other calls; inactive = mostly above about 0.92. Some of the results follow.

Assay: chemical genetic growth profiling, strain panel (AID 1159580);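 note: tested at 20 µM; growth read once vehicle control cultures reached saturation at 30 °C; 1 = growth at the plate median or of vehicle wells; lower values mean less growth of the strain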
Conditions: growth OD

Measured: normalized growth

COc1cc2c(cc1OC)C1Cc3ccc(OC)c(OC)c3CN1CC2 (configuration not stated)
inactive: S. cerevisiae deletion strains, locus YJR066W, strain TOR1, stronger effect = lower value 0.912 | S. cerevisiae deletion strains, locus YKL009W, strain mrt4, stronger effect = lower value 0.988 | S. cerevisiae deletion strains, locus YKL068W, stronger effect = lower value 0.999 | S. cerevisiae deletion strains, locus YKL085W, strain MDH1 (second series), stronger effect = lower value 0.988 | S. cerevisiae deletion strains, locus YKL085W, strain MDH1, stronger effect = lower value 0.988 | S. cerevisiae deletion strains, locus YKL160W, strain elf1, stronger effect = lower value 1.01 | S. cerevisiae deletion strains, locus YKR001C, strain vps1, stronger effect = lower value 1.01 | S. cerevisiae deletion strains, locus YKR026C, strain gcn3, stronger effect = lower value 0.979 | S. cerevisiae deletion strains, locus YKR091W, strain srl3, stronger effect = lower value 0.98 | S. cerevisiae deletion strains, locus YLL001W, strain dnm1, stronger effect = lower value 0.99 | S. cerevisiae deletion strains, locus YLL026W, stronger effect = lower value 0.989 | S. cerevisiae deletion strains, locus YLL041C, strain sdh2, stronger effect = lower value 0.975 | S. cerevisiae deletion strains, locus YLR027C, strain aat2, stronger effect = lower value 0.969 | S. cerevisiae deletion strains, locus YLR039C, strain RIC1, stronger effect = lower value 0.979 | S. cerevisiae deletion strains, locus YLR058C, strain SHM2, stronger effect = lower value 1.01 | S. cerevisiae deletion strains, locus YLR102C, strain apc9, stronger effect = lower value 0.982 | S. cerevisiae deletion strains, locus YLR113W, strain HOG1, stronger effect = lower value 0.978 | S. cerevisiae deletion strains, locus YLR221C, strain rsa3, stronger effect = lower value 0.985 | S. cerevisiae deletion strains, locus YLR258W, strain gsy2, stronger effect = lower value 0.977 | S. cerevisiae deletion strains, locus YLR262C, strain YPT6 (second series), stronger effect = lower value 0.957 | S. cerevisiae deletion strains, locus YLR262C, strain YPT6, stronger effect = lower value 0.918 | S. cerevisiae deletion strains, locus YLR268W, strain sec22, stronger effect = lower value 0.962 | S. cerevisiae deletion strains, locus YLR320W, strain mms22, stronger effect = lower value 0.982 | S. cerevisiae deletion strains, locus YLR330W, strain CHS5, stronger effect = lower value 1.01 | S. cerevisiae deletion strains, locus YLR342W, strain FKS1 (second series), stronger effect = lower value 0.957 | S. cerevisiae deletion strains, locus YLR342W, strain FKS1, stronger effect = lower value 0.968 | S. cerevisiae deletion strains, locus YLR357W, strain rsc2, stronger effect = lower value 0.994 | S. cerevisiae deletion strains, locus YLR370C, strain arc18, stronger effect = lower value 0.971 | S. cerevisiae deletion strains, locus YLR371W, strain rom2, stronger effect = lower value 1.01 | S. cerevisiae deletion strains, locus YLR384C, strain iki3, stronger effect = lower value 0.988 | S. cerevisiae deletion strains, locus YLR418C, strain cdc73, stronger effect = lower value 1.02 | S. cerevisiae deletion strains, locus YML016C, strain PPZ1, stronger effect = lower value 0.988 | S. cerevisiae deletion strains, locus YML032C, strain rad52, stronger effect = lower value 1.03 | S. cerevisiae deletion strains, locus YML120C, strain ndi1, stronger effect = lower value 0.984 | S. cerevisiae deletion strains, locus YML124C, strain tub3, stronger effect = lower value 0.987 | S. cerevisiae deletion strains, locus YMR058W, strain fet3, stronger effect = lower value 0.984 | S. cerevisiae deletion strains, locus YMR078C, strain ctf18, stronger effect = lower value 0.968 | S. cerevisiae deletion strains, locus YMR125W, strain sto1, stronger effect = lower value 0.953 | S. cerevisiae deletion strains, locus YMR129W, stronger effect = lower value 0.978 | S. cerevisiae deletion strains, locus YMR205C, strain PFK2, stronger effect = lower value 0.987 | S. cerevisiae deletion strains, locus YMR223W, strain ubp8, stronger effect = lower value 1.01 | S. cerevisiae deletion strains, locus YMR231W, strain pep5, stronger effect = lower value 0.966 | S. cerevisiae deletion strains, locus YMR263W, strain SAP30, stronger effect = lower value 1 | S. cerevisiae deletion strains, locus YMR307W, strain GAS1, stronger effect = lower value 1 | S. cerevisiae deletion strains, locus YNL067W, strain RPL9B, stronger effect = lower value 1.02 | S. cerevisiae deletion strains, locus YNL071W, strain lat1, stronger effect = lower value 0.974 | S. cerevisiae deletion strains, locus YNL128W, strain TEP1, stronger effect = lower value 0.983 | S. cerevisiae deletion strains, locus YNL153C, strain GIM3, stronger effect = lower value 1.03 | S. cerevisiae deletion strains, locus YNL183C, strain NPR1, stronger effect = lower value 0.93 | S. cerevisiae deletion strains, locus YNL209W, strain ssb2, stronger effect = lower value 1.01 | S. cerevisiae deletion strains, locus YNL233W, strain BNI4, stronger effect = lower value 1.02 | S. cerevisiae deletion strains, locus YNL248C, strain rpa49, stronger effect = lower value 0.961 | S. cerevisiae deletion strains, locus YNL250W, strain rad50, stronger effect = lower value 0.968 | S. cerevisiae deletion strains, locus YNL271C, strain bni1, stronger effect = lower value 0.976 | S. cerevisiae deletion strains, locus YNL298W, strain CLA4, stronger effect = lower value 0.991 | S. cerevisiae deletion strains, locus YNL307C, strain MCK1, stronger effect = lower value 1 | S. cerevisiae deletion strains, locus YNL322C, strain KRE1 (second series), stronger effect = lower value 0.948 | S. cerevisiae deletion strains, locus YNR049C, strain mso1, stronger effect = lower value 0.967 | S. cerevisiae deletion strains, locus YNR052C, strain pop2, stronger effect = lower value 0.993 | S. cerevisiae deletion strains, locus YOL012C, strain htz1 0.904 | S. cerevisiae deletion strains, locus YOL147C, strain pex11, stronger effect = lower value 0.99 | S. cerevisiae deletion strains, locus YOR001W, strain rrp6, stronger effect = lower value 0.957 | S. cerevisiae deletion strains, locus YOR061W, strain CKA2, stronger effect = lower value 0.996 | S. cerevisiae deletion strains, locus YOR069W, strain VPS5, stronger effect = lower value 0.984 | S. cerevisiae deletion strains, locus YOR070C, strain gyp1, stronger effect = lower value 0.984 | S. cerevisiae deletion strains, locus YOR080W, strain dia2, stronger effect = lower value 0.971 | S. cerevisiae deletion strains, locus YOR083W, strain WHI5, stronger effect = lower value 1.01 | S. cerevisiae deletion strains, locus YOR106W, strain vam3, stronger effect = lower value 0.987 | S. cerevisiae deletion strains, locus YOR136W, strain idh2, stronger effect = lower value 0.975 | S. cerevisiae deletion strains, locus YOR144C, strain elg1, stronger effect = lower value 0.989 | S. cerevisiae deletion strains, locus YOR184W, strain ser1, stronger effect = lower value 0.917 | S. cerevisiae deletion strains, locus YOR231W, strain MKK1, stronger effect = lower value 0.99 | S. cerevisiae deletion strains, locus YOR265W, strain rbl2, stronger effect = lower value 0.961 | S. cerevisiae deletion strains, locus YOR270C, strain vph1, stronger effect = lower value 0.94 | S. cerevisiae deletion strains, locus YOR290C, strain snf2, stronger effect = lower value 0.994 | S. cerevisiae deletion strains, locus YOR316C, strain cot1, stronger effect = lower value 0.99 | S. cerevisiae deletion strains, locus YPL051W, strain arl3, stronger effect = lower value 0.997 | S. cerevisiae deletion strains, locus YPL078C, strain atp4, stronger effect = lower value 0.981 | S. cerevisiae deletion strains, locus YPL106C, strain sse1, stronger effect = lower value 1.02 | S. cerevisiae deletion strains, locus YPL240C, strain hsp82, stronger effect = lower value 0.968 | S. cerevisiae deletion strains, locus YPL256C, strain CLN2, stronger effect = lower value 1 | S. cerevisiae deletion strains, locus YPR119W, strain clb2, stronger effect = lower value 0.994 | S. cerevisiae deletion strains, locus YPR141C, strain kar3, stronger effect = lower value 0.982 | S. cerevisiae deletion strains, locus YPR163C, strain tif3, stronger effect = lower value 0.989 | S. cerevisiae deletion strains, locus YPR167C, strain met16, stronger effect = lower value 0.99 | S. cerevisiae deletion strains, strain wtn01, stronger effect = lower value 0.968 | S. cerevisiae strains, strain wild type, stronger effect = lower value 1.01
